Assay results reported in the supplement of paper PMC10849652.
The full data set covers some 7,900 targets. This sample favours those with a hit. About 0.6% of all pairs of compound and target were hits. A number with no mark means an inactive call.

Columns and labels:
Experiment in all cases: log2 fold change, soluble protein after heating vs DMSO (PISA); higher = thermal stabilisation; K562 cells, 10 uM, 30 min; active = over 0.2 and 3.5 SD of the protein, either way, in both replicates (recomputed)
IRAK-1-4 Inhibitor I = compound: C1COCCN1CCN2C3=CC=CC=C3N=C2NC(=O)C4=CC(=CC=C4)[N+](=O)[O-] [IRAK-1-4 Inhibitor I]
Method in brief: (§1)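 K562 cells at 2×10^6 cells/mL were given 10 μM compound for 30 min. Aliquots then went through 3 min of heating across 48°C-58°C, were pooled, and were extracted in PBS with 0.5% NP-40 at 4°C, and the supernatant after 21,000xg for 90 min was quantified by TMTpro 16plex LC-MS/MS with channel sums equalised. Thermal stability relative to control samples, from duplicates, is given as log2 fold change.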

ibrutinib = compound: C=CC(=O)N1CCC[C@@H](n2nc(-c3ccc(Oc4ccccc4)cc3)c3c(N)ncnc32)C1 [ibrutinib]
Method in brief: as §1

[1] = compound: CC(=O)c1cnc2ccc(-c3cc(Cl)c(O)c(Cl)c3)nc2c1N[C@H]1CC[C@H](CN(C)C)CC1
Method in brief: as §1

ralimetinib = compound: CC(C)(C)Cn1c(N)nc2ccc(-c3[nH]c(C(C)(C)C)nc3-c3ccc(F)cc3)nc21 [ralimetinib]
Method in brief: as §1

[2] = compound: CC(C)(O)CC(=O)NCCn1ccc2ncnc(Nc3ccc(Oc4cccc(C(F)(F)F)c4)c(Cl)c3)c21
Method in brief: as §1

[3] = compound: CC(C)C1=C2N=C(C=C(N2N=C1)NCC3=CC=CC=C3)NCCCCCCN
Method in brief: as §1

[4] = compound: CC(C)C[C@@H](C=O)NC(=O)[C@H](CC(C)C)NC(=O)[C@H](CC(C)C)NC(=O)OCc1ccccc1
Method in brief: as §1

pinometostat = compound: CC(C)N(C[C@H]1O[C@@H](n2cnc3c(N)ncnc32)[C@H](O)[C@@H]1O)[C@H]1C[C@@H](CCc2nc3cc(C(C)(C)C)ccc3[nH]2)C1 [pinometostat]
Method in brief: as §1

[5] = compound: CC1=C(C(CC(=O)N1)C2=CC=C(C=C2)C(F)(F)F)C(=O)NC3=C(C=C4C(=C3)C=NN4)F
Method in brief: as §1

[6] = compound: CC1=C(C2=C(C=C1)C(=O)C3=CC=CC=C3N2CCCN)C
Method in brief: as §1

[7] = compound: CC1=C(C=C(C=C1)NC(=O)C2=CC(=CC=C2)C(C)(C)C#N)NC3=CC4=C(C=C3)N=CN(C4=O)C
Method in brief: as §1

[8] = compound: CC1=C(C=C(C=C1)NC(=O)C2=CC(=CC=C2)N(C)C)NC(=O)C3=CC=C(C=C3)O
Method in brief: as §1

[9] = compound: CC1=CC=C(C=C1)SC2=C3C=C(SC3=CN=C2)C(=O)N
Method in brief: as §1

[10] = compound: CC1=NC(=CC=C1)C2=C(N=C(N2)C(C)(C)C)C3=CC4=NC=CN=C4C=C3
Method in brief: as §1

Nexturastat A = compound: CCCCN(Cc1ccc(C(=O)NO)cc1)C(=O)Nc1ccccc1 [Nexturastat A]
Method in brief: as §1

vemurafenib = compound: CCCS(=O)(=O)Nc1ccc(F)c(C(=O)c2c[nH]c3ncc(-c4ccc(Cl)cc4)cc23)c1F [vemurafenib]
Method in brief: as §1

[11] = compound: CCCS(=O)(=O)Nc1ccc(F)c(C(=O)c2c[nH]c3ncc(Cl)cc23)c1F
Method in brief: as §1

[12] = compound: CCCc1cc(C)[nH]c(=O)c1CNC(=O)c1cc(-c2ccnc(N3CCN(C)CC3)c2)cc2c1cnn2C(C)C
Method in brief: as §1

givinostat = compound: CCN(CC)Cc1ccc2cc(COC(=O)Nc3ccc(C(=O)NO)cc3)ccc2c1 [givinostat]
Method in brief: as §1

barasertib = compound: CCN(CCCOc1ccc2c(Nc3cc(CC(=O)Nc4cccc(F)c4)[nH]n3)ncnc2c1)CCOP(=O)(O)O [barasertib]
Method in brief: as §1

Sequence of UniProt P29084 (P29084 whole entry, looked up): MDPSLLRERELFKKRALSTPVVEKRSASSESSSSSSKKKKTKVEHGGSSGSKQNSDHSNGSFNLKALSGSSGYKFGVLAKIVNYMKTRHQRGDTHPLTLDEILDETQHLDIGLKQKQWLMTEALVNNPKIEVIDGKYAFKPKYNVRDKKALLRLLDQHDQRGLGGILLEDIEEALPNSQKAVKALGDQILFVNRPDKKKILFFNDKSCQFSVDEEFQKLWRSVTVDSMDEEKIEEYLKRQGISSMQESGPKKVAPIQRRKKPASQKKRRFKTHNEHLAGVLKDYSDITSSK
Sequence of UniProt P69905 (P69905 whole entry, looked up): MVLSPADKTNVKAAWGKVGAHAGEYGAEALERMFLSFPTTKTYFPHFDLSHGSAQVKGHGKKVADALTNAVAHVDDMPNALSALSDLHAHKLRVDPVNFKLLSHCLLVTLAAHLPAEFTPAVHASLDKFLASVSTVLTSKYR
Sequence of UniProt Q9UBN7 (Q9UBN7 whole entry, looked up): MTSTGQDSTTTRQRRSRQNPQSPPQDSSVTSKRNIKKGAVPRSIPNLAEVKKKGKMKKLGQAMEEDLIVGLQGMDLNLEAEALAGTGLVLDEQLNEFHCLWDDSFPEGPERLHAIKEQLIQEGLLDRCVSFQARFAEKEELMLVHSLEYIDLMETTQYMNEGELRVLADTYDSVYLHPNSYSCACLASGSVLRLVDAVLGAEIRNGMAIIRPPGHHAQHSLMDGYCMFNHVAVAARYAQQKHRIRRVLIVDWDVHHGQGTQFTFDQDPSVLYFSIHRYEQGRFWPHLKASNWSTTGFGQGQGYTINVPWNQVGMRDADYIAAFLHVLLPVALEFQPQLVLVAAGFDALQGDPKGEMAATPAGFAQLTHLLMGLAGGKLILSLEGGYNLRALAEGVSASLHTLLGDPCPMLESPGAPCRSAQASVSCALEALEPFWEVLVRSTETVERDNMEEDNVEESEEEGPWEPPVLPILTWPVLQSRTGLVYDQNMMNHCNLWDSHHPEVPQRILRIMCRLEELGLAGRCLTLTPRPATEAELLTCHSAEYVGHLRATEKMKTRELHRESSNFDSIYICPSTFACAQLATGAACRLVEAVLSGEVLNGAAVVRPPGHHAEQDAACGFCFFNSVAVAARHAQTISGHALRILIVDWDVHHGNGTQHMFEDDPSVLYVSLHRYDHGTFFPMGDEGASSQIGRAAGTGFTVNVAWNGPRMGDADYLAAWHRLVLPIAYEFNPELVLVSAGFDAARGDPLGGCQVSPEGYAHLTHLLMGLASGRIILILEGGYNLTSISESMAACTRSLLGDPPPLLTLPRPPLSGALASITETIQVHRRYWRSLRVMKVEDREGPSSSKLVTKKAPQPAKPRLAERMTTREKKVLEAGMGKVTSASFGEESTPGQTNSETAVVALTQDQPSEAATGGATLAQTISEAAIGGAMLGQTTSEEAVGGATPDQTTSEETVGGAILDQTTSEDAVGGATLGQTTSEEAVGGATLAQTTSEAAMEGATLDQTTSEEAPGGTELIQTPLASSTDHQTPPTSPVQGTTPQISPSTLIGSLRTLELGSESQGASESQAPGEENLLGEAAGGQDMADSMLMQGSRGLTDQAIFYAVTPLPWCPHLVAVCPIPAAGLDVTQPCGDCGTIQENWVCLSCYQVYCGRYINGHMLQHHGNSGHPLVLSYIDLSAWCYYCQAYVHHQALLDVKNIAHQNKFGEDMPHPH
Sequence of UniProt P39748 (P39748 whole entry, looked up): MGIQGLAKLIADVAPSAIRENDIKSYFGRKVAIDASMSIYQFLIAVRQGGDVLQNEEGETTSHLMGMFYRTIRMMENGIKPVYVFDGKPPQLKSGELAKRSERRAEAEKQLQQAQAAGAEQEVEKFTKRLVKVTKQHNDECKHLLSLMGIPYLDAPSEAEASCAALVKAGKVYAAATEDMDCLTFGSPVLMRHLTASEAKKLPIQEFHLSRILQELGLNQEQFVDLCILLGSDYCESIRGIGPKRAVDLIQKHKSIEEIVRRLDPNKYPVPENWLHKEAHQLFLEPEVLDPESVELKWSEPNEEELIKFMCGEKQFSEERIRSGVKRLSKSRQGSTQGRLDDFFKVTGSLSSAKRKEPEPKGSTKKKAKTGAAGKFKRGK
Sequence of UniProt Q5JWF2 (Q5JWF2 whole entry, looked up): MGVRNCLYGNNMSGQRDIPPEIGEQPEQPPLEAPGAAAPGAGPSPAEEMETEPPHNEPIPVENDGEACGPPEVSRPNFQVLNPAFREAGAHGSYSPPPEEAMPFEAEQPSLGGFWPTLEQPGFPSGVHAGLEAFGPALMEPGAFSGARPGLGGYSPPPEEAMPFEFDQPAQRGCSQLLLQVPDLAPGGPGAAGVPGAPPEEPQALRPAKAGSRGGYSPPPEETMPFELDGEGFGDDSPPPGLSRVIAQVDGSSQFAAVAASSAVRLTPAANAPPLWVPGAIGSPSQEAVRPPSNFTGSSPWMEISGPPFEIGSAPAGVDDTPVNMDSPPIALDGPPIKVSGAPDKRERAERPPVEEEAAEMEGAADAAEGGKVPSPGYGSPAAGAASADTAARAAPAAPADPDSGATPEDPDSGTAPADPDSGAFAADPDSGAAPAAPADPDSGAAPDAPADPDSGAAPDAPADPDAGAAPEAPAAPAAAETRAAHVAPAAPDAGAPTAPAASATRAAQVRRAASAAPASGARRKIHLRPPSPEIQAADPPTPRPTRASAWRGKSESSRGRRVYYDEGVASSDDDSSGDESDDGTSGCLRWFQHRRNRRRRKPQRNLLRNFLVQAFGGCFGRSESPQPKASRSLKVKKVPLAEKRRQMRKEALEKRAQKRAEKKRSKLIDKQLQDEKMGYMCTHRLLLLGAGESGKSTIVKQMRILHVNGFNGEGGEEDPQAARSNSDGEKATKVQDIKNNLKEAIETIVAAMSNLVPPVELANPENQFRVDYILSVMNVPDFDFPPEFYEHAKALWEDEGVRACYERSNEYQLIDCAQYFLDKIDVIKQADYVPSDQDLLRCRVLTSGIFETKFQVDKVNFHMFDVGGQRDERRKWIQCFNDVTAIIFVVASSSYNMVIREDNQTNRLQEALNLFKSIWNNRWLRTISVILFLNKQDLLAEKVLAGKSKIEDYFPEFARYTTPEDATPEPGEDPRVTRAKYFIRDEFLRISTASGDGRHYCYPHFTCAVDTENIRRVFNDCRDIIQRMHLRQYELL
Sequence of UniProt Q6P3S6 (Q6P3S6 whole entry, looked up): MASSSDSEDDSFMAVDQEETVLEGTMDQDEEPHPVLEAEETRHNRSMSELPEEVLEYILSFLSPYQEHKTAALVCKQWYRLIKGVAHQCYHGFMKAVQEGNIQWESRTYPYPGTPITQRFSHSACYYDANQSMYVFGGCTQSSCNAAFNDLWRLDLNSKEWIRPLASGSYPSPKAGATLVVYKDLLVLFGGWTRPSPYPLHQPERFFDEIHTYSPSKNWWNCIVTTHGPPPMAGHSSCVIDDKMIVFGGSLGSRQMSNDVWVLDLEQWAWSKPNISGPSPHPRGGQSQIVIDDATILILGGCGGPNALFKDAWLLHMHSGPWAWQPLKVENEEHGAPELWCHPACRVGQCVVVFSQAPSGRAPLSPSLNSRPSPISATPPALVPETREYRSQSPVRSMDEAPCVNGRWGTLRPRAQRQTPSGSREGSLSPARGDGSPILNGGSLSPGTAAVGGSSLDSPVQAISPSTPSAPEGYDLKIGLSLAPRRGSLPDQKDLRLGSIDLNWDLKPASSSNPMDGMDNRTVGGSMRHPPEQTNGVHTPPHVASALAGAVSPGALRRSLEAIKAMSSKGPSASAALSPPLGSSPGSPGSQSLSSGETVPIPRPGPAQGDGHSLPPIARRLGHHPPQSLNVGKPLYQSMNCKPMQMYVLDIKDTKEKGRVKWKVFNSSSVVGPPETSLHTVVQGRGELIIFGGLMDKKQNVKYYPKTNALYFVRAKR
Sequence of UniProt O94925 (O94925 whole entry, looked up): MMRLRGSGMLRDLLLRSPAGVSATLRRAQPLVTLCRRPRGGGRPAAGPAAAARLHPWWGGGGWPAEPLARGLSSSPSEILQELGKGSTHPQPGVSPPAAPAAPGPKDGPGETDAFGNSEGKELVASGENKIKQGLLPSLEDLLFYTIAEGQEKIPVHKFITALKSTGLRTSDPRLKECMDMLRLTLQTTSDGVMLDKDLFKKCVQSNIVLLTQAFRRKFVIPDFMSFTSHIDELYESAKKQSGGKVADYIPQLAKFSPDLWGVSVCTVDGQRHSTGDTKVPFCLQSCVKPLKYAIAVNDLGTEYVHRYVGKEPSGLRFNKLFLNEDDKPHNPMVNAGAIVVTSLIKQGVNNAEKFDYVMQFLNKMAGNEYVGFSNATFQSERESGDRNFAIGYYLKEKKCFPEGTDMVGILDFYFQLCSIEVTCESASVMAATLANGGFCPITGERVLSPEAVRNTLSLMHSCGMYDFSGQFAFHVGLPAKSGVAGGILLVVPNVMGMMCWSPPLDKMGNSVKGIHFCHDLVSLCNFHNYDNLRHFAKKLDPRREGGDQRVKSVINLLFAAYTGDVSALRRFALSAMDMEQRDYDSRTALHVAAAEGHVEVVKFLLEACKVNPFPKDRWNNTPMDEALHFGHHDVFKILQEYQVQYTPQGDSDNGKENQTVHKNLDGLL
Sequence of UniProt Q9Y5Q8 (Q9Y5Q8 whole entry, looked up): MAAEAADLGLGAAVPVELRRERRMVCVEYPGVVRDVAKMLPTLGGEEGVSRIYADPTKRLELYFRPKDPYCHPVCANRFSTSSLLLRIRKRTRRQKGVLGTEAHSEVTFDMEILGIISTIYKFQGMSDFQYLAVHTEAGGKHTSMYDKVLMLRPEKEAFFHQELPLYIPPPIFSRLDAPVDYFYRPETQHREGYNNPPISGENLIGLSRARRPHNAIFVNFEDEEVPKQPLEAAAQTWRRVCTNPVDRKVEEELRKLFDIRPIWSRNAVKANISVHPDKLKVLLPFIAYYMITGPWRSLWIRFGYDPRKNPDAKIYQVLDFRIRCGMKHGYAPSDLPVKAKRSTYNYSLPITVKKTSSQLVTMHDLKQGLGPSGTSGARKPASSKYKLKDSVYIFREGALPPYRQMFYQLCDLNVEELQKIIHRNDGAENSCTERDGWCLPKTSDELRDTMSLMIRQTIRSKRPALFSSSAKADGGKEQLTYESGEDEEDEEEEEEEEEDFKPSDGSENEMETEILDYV

Target | log2 fold change (IRAK-1-4 Inhibitor I) | log2 fold change (ibrutinib) | log2 fold change [1] | log2 fold change (ralimetinib) | log2 fold change [2] | log2 fold change [3] | log2 fold change [4] | log2 fold change (pinometostat) | log2 fold change [5] | log2 fold change [6] | log2 fold change [7] | log2 fold change [8] | log2 fold change [9] | log2 fold change [10] | log2 fold change (Nexturastat A) | log2 fold change (vemurafenib) | log2 fold change [11] | log2 fold change [12] | log2 fold change (givinostat) | log2 fold change (barasertib)
FECH isoform 2 (UniProt P22830) | 0.408 | 0.082 | 0.129 | 0.159 | 0.426 | -0.691 (active) | -0.144 | -0.098 | -0.457 | 0.514 | 0.45 | 0.162 | -0.16 | -0.006 | -0.123 | 0.022 | -0.167 | 0.367 | -0.238 | -0.049
HBA1 (UniProt P69905) | 0.002 | 0.007 | -0.03 | -0.037 | -0.035 | 0.094 | -0.056 | 0.025 | -0.019 | 0.127 | 0.021 | -0.068 | 0.071 | 0.018 | 0.015 | 0.137 | 0.037 | -0.038 | -0.061 | 0.072
FBXO42 (UniProt Q6P3S6) | -0.103 | -0.009 | -0.108 | -0.064 | -0.093 | -0.169 | 0.011 | -0.051 | -0.038 | 0.086 | -0.033 | 0.164 | -0.038 | 0.04 | -0.072 | -0.086 | 0.083 | -0.025 | 0.09 | 0.015
GTF3C5 isoform 3 (UniProt Q9Y5Q8) | -0.028 | 0.046 | 0.047 | 0.01 | -0.025 | -0.293 | 0.083 | 0.109 | 0.147 | -0.171 | 0.058 | -0.022 | 0.088 | 0.007 | 0.136 | 0.101 | 0.056 | 0.061 | 0.045 | 0.08
FEN1 (UniProt P39748) | -0.071 | -0.016 | -0.116 | -0.008 | -0.368 | -0.393 | 0.039 | -0.03 | -0.067 | -0.016 | 0.018 | -0.08 | 0.045 | 0.057 | -0.194 | 0.121 | 0.022 | -0.03 | 0.096 | 0.088
HRAS (UniProt P01112) | 0.093 | 0.143 | 0.065 | 0 | -0.004 | 0.047 | 0.13 | -0.059 | -0.013 | -0.121 | -0.042 | -0.065 | -0.031 | 0.096 | 0.147 | 0.064 | -0.083 | 0.089 | -0.065 | 0.063
FNTB (UniProt P49356) | 0.017 | 0.309 | -0.028 | -0.016 | -0.025 | 0.074 | -0.033 | -0.003 | -0.146 | -0.087 | 0.032 | -0.058 | 0 | 0 | -0.041 | 0.011 | -0.052 | 0.029 | -0.083 | -0.034
GLS (UniProt O94925) | 0.051 | -0.096 | 0.002 | -0.071 | -0.14 | 0.004 | 0.032 | -0.037 | 0.008 | 0.002 | -0.013 | -0.072 | -0.024 | 0.034 | -0.065 | 0.096 | 0.132 | 0.062 | 0.041 | 0.054
GTF2E2 (UniProt P29084) | -0.041 | -0.008 | -0.104 | -0.012 | -0.033 | -0.137 | 0.075 | 0.056 | 0.001 | 0.056 | 0.045 | -0.068 | -0.01 | 0.02 | 0.082 | 0.057 | -0.039 | 0.055 | 0.059 | 0.035
FUBP3 (UniProt Q96I24) | -0.002 | -0.002 | -0.054 | 0.023 | -0.083 | 0.15 | 0.036 | -0.017 | -0.022 | 0.387 (active) | 0.021 | -0.018 | 0.01 | 0.122 | -0.114 | 0.035 | 0.018 | -0.059 | -0.023 | -0.012
GALC (UniProt P54803) | 0.053 | 0.017 | 0.016 | -0.012 | 0.041 | -0.122 | 0.05 | 0.067 | 0.035 | -0.003 | 0.002 | -0.032 | 0 | -0.013 | 0.012 | -0.03 | -0.03 | -0.049 | 0.036 | 0.002
GALNT11 (UniProt Q8NCW6) | -0.008 | -0.088 | -0.022 | 0.065 | 0.018 | 0.015 | 0.038 | 0.045 | 0.002 | 0.039 | 0.011 | 0.049 | -0.024 | -0.041 | -0.032 | 0.009 | -0.035 | -0.002 | 0.027 | 0.118
HDAC6 (UniProt Q9UBN7) | -0.086 | 0.314 | -0.03 | 0.034 | -0.023 | 0.069 | -0.025 | 0.009 | -0.046 | 0.021 | 0.016 | -0.041 | 0.022 | -0.091 | 0.522 (active) | 0.004 | -0.018 | -0.015 | 1.03 (active) | 0
GLUD2 (UniProt P49448) | 0.025 | 0.045 | 0.113 | 0 | 0.098 | -0.041 | 0.014 | -0.013 | -0.098 | 0.127 | 0.104 | 0.006 | -0.062 | -0.015 | -0.045 | 0.017 | 0.006 | 0.238 | -0.107 | 0.015
GUSB (UniProt P08236) | 0.037 | -0.016 | -0.075 | -0.013 | 0.011 | 0.025 | -0.005 | -0.032 | 0.174 | -0.077 | -0.013 | -0.014 | -0.027 | -0.073 | 0.277 | 0.06 | 0.03 | -0.038 | -0.501 (active) | -0.048
GNAS (UniProt Q5JWF2) | -0.04 | 0.001 | -0.059 | 0.009 | 0.022 | 0.041 | -0.009 | 0 | -0.059 | 0.073 | 0.105 | -0.043 | -0.014 | -0.027 | -0.01 | 0.034 | -0.027 | 0.067 | -0.036 | -0.011
